# In the library only some 19% were active in any assay of this set; here they are far more common.
# HT1080 IDH1KD tx = HT-1080 IDH1 knockdown cell toxicity (counter line) | HT-1080 IDH1 knockdown viability, ATP luminescence, 48 h | 360,000 tested, 2% active | Potency, µM (titrated, usually from 46.1 µM), for the others: at the highest dose activity, negative = toxicity, usual class: cytotoxic;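 note: 0% = DMSO wells and -100% = cell-free medium wells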
#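 In this qHTS, HT-1080 cells depleted of IDH1 are exposed for 48 h at 37 °C to compound titrations. Toxicity is scored from CellTiter-Glo luminescence, with DMSO as full viability and medium alone as none.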
# TDP1 cell CPT = growth inhibition of DT40 Tdp1-/-;hTDP1 cells with camptothecin (screen for TDP1 inhibitors). Potency, µM (top dose mostly 46.2 µM), for inactives: at the highest dose activity change, negative = growth inhibition, actives largely listed as inhibitors. chicken DT40 Tdp1-/-;hTDP1 cells + 20 nM CPT, ATP luminescence, 48 h. AID 686979. 420,000 tested, 12% active; note: nearly all actives have a fitted effect of over 55% in size
#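 Cell growth measured by CellTiter-Glo luminescence after a minimum 48 h, 37 C compound exposure with 20 nM CPT in Tdp1-knockout DT40 cells stably expressing hTDP1, seeded 400/well; qHTS titration format.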
# TDP1 cell noCPT = qHTS for Inhibitors of human tyrosyl-DNA phosphodiesterase 1 (TDP1): qHTS in cells in absence of CPT; DT40 Tdp1-/- hTDP1 cells, no CPT, ATP luminescence, 48 h; 420,000 tested, 15% active; AID 686978, 2013; Potency, µM (titrated, usually from 46.2 µM), inactives show at the highest dose activity change, negative = growth inhibition, usual class: inhibitors; note: nearly all actives have a fitted effect of over 55% in size
#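 Readout: luminescence from CellTiter-Glo after 30 min in the dark at RT. Cells: DT40 Tdp1-/- with stable hTDP1, 400/well. Exposure: compounds alone, ≥48 hr, 37 °C.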
# HT1080-NT tox = kills 2HG-producing HT-1080-NT fibrosarcoma cells. HT-1080-NT fibrosarcoma viability, CellTiter-Glo ATP luminescence, 48 h. Potency, µM (top dose mostly 46.1 µM), for the others: top-dose activity, negative = less viability, actives largely listed as cytotoxic. 360,000 tested, 1.6% active;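 note: NT is the 2HG producing partner of a matched IDH1 knockdown line; 0% = DMSO-treated cells and -100% = media-only wells without cells; nearly all actives have a fitted effect of over 55% in size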
#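 Compounds were tested in concentration-response format on HT-1080-NT cells for 48 hours at 37 degrees C. Cell viability came from CellTiter-Glo luminescence; curves were classified by r2, response magnitude and activity.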
# KB-3-1 tox = KB-3-1 parental cell cytotoxicity; KB-3-1 viability, CellTiter-Glo ATP luminescence, 72 h; AID 1347075; Potency, µM (highest dose often 46.1 µM), hits mostly cytotoxic; 400,000 tested, 1.4% active; note: nearly all actives have a fitted effect of over 60% in size
#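 Here the drug-naive KB-3-1 line serves as comparator for MDR sub-line selectivity; cells received compound titrations, 72 h at 37 °C, then CellTiter-Glo readout.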
# KB-V1 cytotox = KB-V1 MDR subline cytotoxicity; KB-V1 MDR cells viability, CellTiter-Glo, 72 h; Potency, µM (titrated, usually from 46.1 µM), hits mostly cytotoxic; 400,000 tested, 3.4% active; AID 1347076; note: nearly all actives have a fitted effect of over 60% in size
#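 Potencies derive from concentration-effect curves fitted to normalized luminescence (CellTiter-Glo) of KB-V1 cells treated for 72 h at 37 degrees C in phenol-red-free DMEM containing 10% FBS.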
# Numbers without * were called inactive; i = inactive; ? = inconclusive; nt = no result shown. Calls come from the whole dose curve; as a rule, active = well fitted curve in the direction sought with a large enough effect; inconclusive = small, poorly fitted or top-dose-only effect, or another doubt; inactive = no such curve, though single readings can be large; an effect the other way counts as inactive or inconclusive. Unless noted, % is set by controls: 0 for no effect and ±100 for the full control effect; potency is the fitted concentration of half-maximal effect.
SMILES,HT1080 IDH1KD tx,TDP1 cell CPT,TDP1 cell noCPT,HT1080-NT tox,KB-3-1 tox,KB-V1 cytotox
NCC(O)c1ccc(O)c(O)c1 (stereo unspecified),8%,3%,11%,19%,i,i
CCC(C(=O)NC(C)(C)C)n1c(-c2cccc(NC(C)=O)c2)nc2ccccc21 (stereo unspecified),-4%,5%,12%,-2%,i,i
CCCSc1ccc([C@H]2N[C@@](C)(C(=O)OC)[C@H]3C(=O)N(C)C(=O)[C@@H]23)cc1OC,4%,-6%,?,0%,i,i
O=C(O)c1ccccc1NC(=O)N1c2ccccc2Sc2ccccc21,nt,?,?,nt,i,i
O=C1Nc2ccccc2OC1CC(=O)N1CCN(c2cccc(C(F)(F)F)c2)CC1 (stereo unspecified),20µM*,?,?,-15%,i,?
CCCNC(=S)N1CCN(c2nc(-c3ccc(C)cc3)cs2)CC1,-16%,?,?,-24%,i,?
Cc1cc(C)nc(N2CCC(C(=O)NCCc3ccc(Cl)cc3)CC2)n1,3%,13µM*,?,15%,i,i
COc1ccc(S(=O)(=O)N(C)C[C@@H]2Oc3cc(Br)ccc3S(=O)(=O)N([C@H](C)CO)C[C@@H]2C)cc1,?,?,16µM*,?,i,?
CSc1cccc(NC(=O)C2CCCN(S(=O)(=O)c3ccc4c(c3)CCCN4C(C)=O)C2)c1 (stereo unspecified),nt,18µM*,21µM*,nt,i,?
CC(CC(=O)N1CCN(c2ccccc2)CC1)S(=O)(=O)c1ccc2c(c1)NC(=O)CO2 (stereo unspecified),-7%,21µM*,?,-17%,?,i
CC(C)CNS(=O)(=O)c1ccc(CCC(=O)N2CCN(Cc3ccccc3)CC2)cc1,-2%,-29%,-29%,-7%,i,i
Cc1ccc([N+](=O)[O-])cc1S(=O)(=O)NCC1COc2ccccc2O1 (stereo unspecified),-16%,?,-16%,1%,i,i
CCOc1ccccc1C(=O)Nc1cc(-c2ccc(C)cc2)no1,nt,?,?,nt,i,i
Cc1nc(C)c(-c2csc(Nc3ccccn3)n2)s1,-12%,-60%,?,?,?,i
Cc1ccc(-c2nc3c(Cl)cc(Cl)cc3c(=O)n2O)cc1,-13%,?,18µM*,-14%,i,i
NCCCn1c(C(=O)c2ccc(Cl)cc2)c2ccc([N+](=O)[O-])cc2[n+]1[O-],-29%,4.1µM*,4.1µM*,-23%,i,i
Cc1ccc(C(=S)N2CCCCCC2)cc1,6%,16µM*,23µM*,14%,i,i
COc1cc(-c2oc3cc(O)ccc3c(=O)c2O)ccc1O,nt,21µM*,?,nt,nt,nt
N=c1n(CCN2CCCCC2)c2ccccc2n1CC(O)c1ccc(Cl)c(Cl)c1 (stereo unspecified),13µM*,3.7µM*,8.2µM*,11µM*,?,21µM*
CC(=O)[C@@]1(O)CC[C@H]2[C@@H]3CCC4=CC(=O)CC[C@]4(C)[C@H]3[C@@H](O)C[C@@]21C,13%,-18%,-16%,?,i,?
COc1ccc2c(c1OC)c(=O)n1c3ccc(OC(C)C(=O)NCCCN4CCOCC4)cc3c3ccnc2c31 (stereo unspecified),-11%,13µM*,6.5µM*,-2%,i,i
O=c1[nH][nH]c(-c2ccccc2O)c1C(C[N+](=O)[O-])c1ccc(Cl)cc1Cl (stereo unspecified),1%,?,?,1%,i,i
O=C(OCc1ccccc1)c1cccnc1,nt,?,9.4µM*,nt,nt,nt
COc1cccc(NC(=O)CCc2nc(-c3ccccc3F)no2)c1,-1%,?,?,-23%,i,i

# Screens deposited in PubChem BioAssay by National Center for Advancing Translational Sciences (NCATS).
